Data on 40 compounds can be found in PubChem BioAssay (NCI).

Values joined by “and” are separate entries in the source; they are usually repeats but may differ in a detail not shown here. Equal entries are not always repeated. About 83,000 compounds went through this panel and 20% of them were active in at least one assay; those are over-represented in the sample as a whole.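 For each line, cells grew in 96-well plates with the test compound present at a single concentration for 48 hours.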 Unmarked numbers belong to inactive results. Active and inactive are the calls of the source. Rule for the calls: active = growth percent below 10; inactive = the rest.

In one test the test system is ACHN renal. The experiment in a line: NCI-60 one-dose screen, 48 h (100 = growth as untreated, 0 = no growth, -100 = all killed). The note with it: 10 µM unless noted.
On to `CCOC(=O)c1ccccc1NC1=C(Cl)C(=O)c2nc(C)ccc2C1=O`, for which the growth was 101%.
As for `Cc1ccc([C@H]2c3[nH]c4ccccc4c3C[C@H]3C(=O)N(CCCCCCC(=O)NO)CC(=O)N23)s1`, the growth is 85.5%.
Turning to `NC1CC2(CCN(c3cnc(C(=O)Nc4cc(F)cc5cccnc45)cn3)CC2)C1`, the growth is 79%.
Still for that read-out and setting: the result for `O=C(CSc1nc2ccccc2c(=O)n1-c1ccc(Cl)cc1)N/N=C/c1ccc(Oc2ccc(Cl)cc2)cc1` reads 63.5%.
Still for that read-out and setting: under `CCCCSC1=C(Cl)CN(c2ccc(Cl)cc2)C1=O` stands 104%; under `CC(=O)/C(N=Nc1ccc2oc(=O)ccc2c1)=C(\C)O`, 18.2%.
On the same count and under the same terms, the result for `CCOC(=O)c1c(NC(=O)c2ccc(C(F)(F)F)cc2)sc2c3c(ccc12)OCN(C)C3` reads -14.5% (active).

A further test relates to CAKI-1 renal. The test is described as above. The conditions noted are these: 10 µM unless noted.
As to `NNc1nnc2nc(Nc3ccccc3)nc(Nc3ccc(S(N)(=O)=O)cc3)n12`, the growth was 94.5%.
Still for that read-out and setting: the result for `Brc1ccc2[nH]cc(-c3nn4cc(-c5nccs5)nc4s3)c2c1` reads -36.8% (active); that for `Nn1c(=O)n(-c2cccc(C(F)(F)F)c2)c(=O)c2cc(-c3ccc(F)cc3F)ccc21`, -12.5% (active).
The same measure, in the same setting: under `CN(C)CCNc1ccc2ncc(C#Cc3cncc(C(=O)Nc4ccc(CN5CCN(C)CC5)c(C(F)(F)F)c4)c3)n2n1` stands 3.13% (active); under `O=S(=O)(Oc1ccc(-c2cn3ccoc3n2)cc1)C1CCCCC1`, 92.3%.
With `O=C(N/N=C\c1ccc([N+](=O)[O-])cc1)c1ccc2nc(-c3ccc(Br)cc3)[nH]c2c1`, the growth was 34.8%.
As to `Cc1ccsc1[C@H]1c2[nH]c3ccccc3c2C[C@H]2C(=O)N(CCCCCCC(=O)NO)CC(=O)N12`, the growth was 90.6%.
Still for that read-out and setting: the result for `Cc1ccc(N2CCN(C3=C(Cl)C(=O)c4ncccc4C3=O)CC2)cc1` reads 44.3%; that for `N#Cc1cccc(-c2cc(-c3ccc4c(c3)OCCO4)[nH]n2)c1`, 35.8%.
Same read-out and setting: under `COc1cc2cc(Oc3ccc(NC(=O)c4cc(C(F)(F)F)cc(C(F)(F)F)c4)cc3)c(C)nc2cc1OCCN1CCOCC1` stands 52.8%; under `N#C/C(=N\Nc1ccc(F)cc1)C(=O)Nc1cc(-c2ccccc2)nn1-c1ccccc1`, 2.61% (active); under `CN(C)CCCOc1ccc(C(=C(c2ccccc2)C2CCCC2)c2ccc(OCCCN(C)C)cc2)cc1`, -79.3% (active).
As for `NC(=O)c1ncn2c(=O)n(CCF)nnc12`, the growth is 34%.
Still for that read-out and setting: under `CN1CCN(c2ccc(Nc3nc(NCCNS(=O)(=O)c4ccc(Cl)cc4)c4sccc4n3)cc2)CC1` stands 72.8%; under `COc1cc(-c2nc(-c3ccccc3)[nH]c2-c2ccnc(NCCCNS(=O)(=O)c3ccc(C(F)(F)F)cc3)n2)ccc1Cl`, 31.2% and 35.4%; under `CC1(C)CC[C@]23CC[C@]4(C)[C@H](CC[C@@H]5[C@@]6(C)CC[C@H](N)C(C)(C)[C@@H]6CC[C@]54C)[C@H]2[C@H]1OC3`, 1.94% (active).
On to `Clc1ccc2[nH]cc(-c3nn4cc(-c5cccnc5)nc4s3)c2c1`, for which the growth was 69.7%.
The same measure, in the same setting: under `NS(=O)(=O)c1ccc(Nc2nc(N/N=C/c3ccc4c(c3)OCO4)nc(Nc3ccccc3)n2)cc1` stands 45.4%.
Same read-out and setting: under `Brc1cc(-c2cc(-c3ccc4c(c3)OCCO4)[nH]n2)cs1` stands 33.8%; under `CC1=C(C)C(=O)C(Nc2ccc(C)c(C)c2)=C(Br)C1=O`, 94%.
On the same count and under the same terms, under `COC(=O)N1CCN(CCNCc2ccc(NC(=O)c3ccc(C)c(C#Cc4cnc5cccnn45)c3)cc2C(F)(F)F)CC1` stands 20.2%; under `O=C(CCCCCCN1CC(=O)N2[C@@H](c3cccs3)c3[nH]c4ccccc4c3C[C@H]2C1=O)NO`, 88.5%.
As for `C=C(C)[C@@H]1CC[C@]2(C(=O)N3CCN(C)CC3)CC[C@]3(C)[C@H](CC[C@@H]4[C@@]5(C)CC[C@H](OP(=O)(OCC)OCC)C(C)(C)[C@@H]5CC[C@]43C)[C@@H]12`, the growth is 61.2%.
On the same count and under the same terms, under `CC(=O)N(O)CCCCCNC(=O)CCC(=O)N(O)CCCCCNC(=O)CCC(=O)N(O)CCCCCN(CCCCCCCCCC[P+](c1ccccc1)(c1ccccc1)c1ccccc1)CCCCCCCCCC[P+](c1ccccc1)(c1ccccc1)c1ccccc1` stands 29.3%.
For `Cc1[nH]c(C(=O)Nc2ccccc2OCc2cccc(C(=O)NCCN)c2)cc1Cl`, the growth is 90.2%.
Consider `CCOC(=O)Nc1ccc2c(ccn2C(=O)c2cccc(F)c2)c1`, for which the growth was 45.1%.
The same measure, in the same setting: under `O=C(Nc1ccc(N=Cc2c(O)[nH]c3ccccc23)cc1)Nc1ccc(S(=O)(=O)Nc2ncccn2)cc1` stands 94.8%.
Same read-out and setting: the result for `Fc1cccc(Cl)c1/C=N/Nc1nc(N/N=C/c2c(F)cccc2Cl)nc(N2CCCCC2)n1` reads 14.1%; that for `CCc1nnc(NC(=O)c2cc(-c3ccc(Cl)cc3Cl)oc2C)s1`, 80.9%; that for `C/C(=N\NC(=O)Nc1ccccc1)c1nnn(-c2ccc([N+](=O)[O-])cc2)c1C`, 94.4%.
The same measure, in the same setting: under `C#C[C@]1(O)CC[C@H]2[C@@H]3CC=C4c5sc(Nc6cc(Cl)ccc6OC)nc5CC[C@]4(C)[C@H]3CC[C@@]21C` stands -4.8% (active); under `O=C(O)CC1CCN(c2ccc3nnc(Cl)n3n2)CC1`, 95.8%; under `Cc1cc2nc(C(Cl)Cl)nc(-c3ccc(S(=O)(=O)N(C)C)cc3)n2n1`, 45%.
In the case of `CCOC(=O)c1ccccc1NC1=C(Cl)C(=O)c2nc(C)ccc2C1=O`, the growth was 98.6%.
Regarding `Cc1ccc([C@H]2c3[nH]c4ccccc4c3C[C@H]3C(=O)N(CCCCCCC(=O)NO)CC(=O)N23)s1`, the growth was 60.3%.
Still for that read-out and setting: under `NC1CC2(CCN(c3cnc(C(=O)Nc4cc(F)cc5cccnc45)cn3)CC2)C1` stands 79.3%; under `O=C(CSc1nc2ccccc2c(=O)n1-c1ccc(Cl)cc1)N/N=C/c1ccc(Oc2ccc(Cl)cc2)cc1`, 33%.
On the same count and under the same terms, the result for `CCCCSC1=C(Cl)CN(c2ccc(Cl)cc2)C1=O` reads 93.9%; that for `CC(=O)/C(N=Nc1ccc2oc(=O)ccc2c1)=C(\C)O`, 33.3%.
Still for that read-out and setting: under `CCOC(=O)c1c(NC(=O)c2ccc(C(F)(F)F)cc2)sc2c3c(ccc12)OCN(C)C3` stands -23.9% (active).
